Results: PubChem BioAssay (NCI)
This is part of a sample that, as a whole, favours compounds with a hit. Of some 79,000 tested, about 15% had one in any assay. A number with no mark means an inactive call. The source made the active and inactive calls. No stated cut-off is given here; in the data, active means growth inhibition above about 70%; inactive means the rest.

assay: NCI Yeast Anticancer Drug Screen. Data for the sgs1 mgt1 strain (AID 161);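 further: 0% = growth of cultures given vehicle only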; settings: S. cerevisiae sgs1 mgt1 strain, at 50.0 µM, active compounds read high
Procedure, shortened: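 Yeast cells carrying a defined DNA-repair defect were exposed to test compounds. Growth inhibition was measured relative to vehicle-treated controls.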

Row | SMILES | growth inhibition
1 | COc1cccc(C2c3cc4c(cc3OC(Nc3ccccc3)C2C)OCO4)c1O (configuration not stated) | 94.8% (active)
2 | Cc1cc(SC#N)cc(C)c1O | 74% (active)
3 | CCN(CC)CCCNc1ncc(C)c2c1c1ccc3c(O)cccc3c1n2C | -31.9%
4 | O=C1c2ccccc2C(O)(C#Cc2ccccc2)c2cnccc21 (configuration not stated) | 98.2% (active)
5 | CC(=O)Nc1nnc(C)s1 | -4.4%
6 | CC1CN(CC(O)c2ccc(Br)cc2)CC(C)O1 (configuration not stated) | 66.5%
7 | O=C(C=P(c1ccccc1)(c1ccccc1)c1ccccc1)CC(=S)CC(=O)C=P(c1ccccc1)(c1ccccc1)c1ccccc1 | 97.8% (active)
8 | CN(C)CCC(/C=C/c1ccccc1)=N\Nc1ccc(Cl)cc1Cl | 99.4% (active)
9 | Oc1c(Cl)cc(Br)cc1Cl | 96.5% (active)
10 | Cc1ccc2c(ccc(CC(=S)[S-])[n+]2C)c1 | 66.3%
11 | Cc1ccc2c(c1)C(=O)N(CC[P+](c1ccccc1)(c1ccccc1)c1ccccc1)C2=O | 66.8%
12 | Nc1ncnc2c1c(-c1ccccc1)cn2-c1ccc(Cl)cc1 | 71.8% (active)
13 | Nc1nnc(-c2cc([N+](=O)[O-])cc([N+](=O)[O-])c2)o1 | 15.1%
14 | COc1cc2c(cc1OC)C(Cl)C(c1ccc(F)cc1)=C2Cl (configuration not stated) | -5.35%
15 | COc1ccc(C2Oc3c(cccc3OC)C=C2[N+](=O)[O-])cc1 (configuration not stated) | 37.7%
16 | O=C(O)c1cc2cc3ccccc3cc2cc1O | 81% (active)
17 | Oc1ccc2ccc3ccccc3c2c1 | 99.5% (active)
18 | COC(=O)c1ccc(OC)cc1 | 49.8%
19 | Clc1ccc2c(NCCCCCCNc3ccnc4cc(Cl)ccc34)ccnc2c1 | 87.5% (active)
20 | COc1ccc(C2C3=C(CCC(CN(C)C)C3=O)OC3=C2C(=O)C(CN(C)C)CC3)cc1 (configuration not stated) | -20.6%
21 | CC(C)CC(NC(=O)COc1c(Cl)cc(Cl)c(Cl)c1Cl)C(=O)O (configuration not stated) | -32.6%
22 | Cc1nc2c(=O)[nH]c3ccc(Cl)cc3c2o1 | 40.7%

assay: NCI Yeast Anticancer Drug Screen. Data for the cln2 rad14 strain (AID 165);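 further: 0% = growth equal to vehicle treated cultures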; settings: S. cerevisiae cln2 rad14 strain, at 5.0 µM (retest, dose inferred, filed as 0.5), active compounds read high
Procedure, shortened: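 Strain: cln2 rad14 yeast, altered in cell cycle control and DNA damage repair. Read-out: growth inhibition vs vehicle.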

Row | SMILES | growth inhibition [%]
23 | O=Nc1c(O)ccc2ccccc12.[Fe].[Na+] | -2
24 | CC(C)Cc1ncc(CC(C)C)n(O)c1=O | -6
25 | COc1ccc2c(c1)CCc1c-2ccc(C)c1CCC(=O)O | -3
26 | COc1ccc(/C=C(\C#N)c2ccccc2)cc1OC | 30
27 | CCC(=O)OCC(=O)c1ccc(-c2ccccc2)cc1 | 33
28 | C=C1CC(c2ccc(OCCCN3C(=O)c4ccccc4C3=O)c(OC)c2)OC1=O (configuration not stated) | 11
29 | N[C@H](C(=O)O)[C@@H]1CC(Cl)=NO1 | 68
30 | Cc1ccc2c(c1)[n+]([O-])c(N)c(C#N)[n+]2[O-] | -26
31 | Cc1cc(O)c2c(c1)C(=O)c1c(c(O)cc(O)c1-c1c(O)cc(O)c3c1C(=O)c1cc(C)cc(O)c1C3=O)C2=O | 27
32 | CC(=O)c1csc2c1C(=O)c1scc(C(C)=O)c1C2=O | 14
33 | CCC(CCCN(CC)CCc1ccccc1)OC(=O)c1cc(OC)c(OC)c(OC)c1 (configuration not stated) | 2
34 | COC(CCC[N+](C)(C)C)CC[N+](C)(C)C (configuration not stated) | 1
35 | CCC(=O)c1ccc2ccc3ccccc3c2c1 | 4
36 | CN(C)c1nc(N(C)C)oc(=[N+](C)C)n1 | 3
37 | COc1ccc(Cc2ccc(N)cc2)cc1 | -61
38 | CN(C)CC(CN(C)C)C(=O)c1ccc(Oc2ccccc2)cc1 | 33
39 | C1C2OC2C2C1C1CC2C2OC12 (configuration not stated) | 2
40 | Nc1ccc2c(c1)[nH]c(=O)c1cccc(Cl)c12 | -31
41 | COc1cccc(C2c3cc4c(cc3OC(Nc3ccccc3)C2C)OCO4)c1O (configuration not stated) | 4
42 | Cc1cc(SC#N)cc(C)c1O | 32

Row | SMILES | growth inhibition [%]
43 | CCN(CC)CCCNc1ncc(C)c2c1c1ccc3c(O)cccc3c1n2C | 8
44 | O=C1c2ccccc2C(O)(C#Cc2ccccc2)c2cnccc21 (configuration not stated) | -11
45 | CC(=O)Nc1nnc(C)s1 | -3
46 | CC1CN(CC(O)c2ccc(Br)cc2)CC(C)O1 (configuration not stated) | 8
47 | O=C(C=P(c1ccccc1)(c1ccccc1)c1ccccc1)CC(=S)CC(=O)C=P(c1ccccc1)(c1ccccc1)c1ccccc1 | -3
48 | CN(C)CCC(/C=C/c1ccccc1)=N\Nc1ccc(Cl)cc1Cl | 66
49 | Oc1c(Cl)cc(Br)cc1Cl | 3
50 | Cc1ccc2c(ccc(CC(=S)[S-])[n+]2C)c1 | 10
51 | Cc1ccc2c(c1)C(=O)N(CC[P+](c1ccccc1)(c1ccccc1)c1ccccc1)C2=O | 65
52 | Nc1ncnc2c1c(-c1ccccc1)cn2-c1ccc(Cl)cc1 | 0
53 | Nc1nnc(-c2cc([N+](=O)[O-])cc([N+](=O)[O-])c2)o1 | 6
54 | COc1cc2c(cc1OC)C(Cl)C(c1ccc(F)cc1)=C2Cl (configuration not stated) | -3
55 | COc1ccc(C2Oc3c(cccc3OC)C=C2[N+](=O)[O-])cc1 (configuration not stated) | 12
56 | O=C(O)c1cc2cc3ccccc3cc2cc1O | -1
57 | Oc1ccc2ccc3ccccc3c2c1 | -3
58 | COC(=O)c1ccc(OC)cc1 | -1
59 | Clc1ccc2c(NCCCCCCNc3ccnc4cc(Cl)ccc34)ccnc2c1 | -2
60 | COc1ccc(C2C3=C(CCC(CN(C)C)C3=O)OC3=C2C(=O)C(CN(C)C)CC3)cc1 (configuration not stated) | -1
61 | CC(C)CC(NC(=O)COc1c(Cl)cc(Cl)c(Cl)c1Cl)C(=O)O (configuration not stated) | 4
62 | Cc1nc2c(=O)[nH]c3ccc(Cl)cc3c2o1 | 7
